# In the supplement of paper PMC8728848:
# This excerpt belongs to a sample that is enriched for the strongest signals.
# Legend:
# Test in all cases: glycan array binding signal (z-score within array); higher = stronger binding
# Gal6S(b1-4)Glc = conditions: glycan notation: IUPAC condensed, linker removed
# Method in brief: (§1)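 Columns mapping to the same glycan were averaged after glycan names were converted to IUPAC-condensed notation. The data come from 3228 arrays in the Consortium for Functional Glycomics database, limited to those with an available protein sequence. Binding is reported as a within-array Z-score averaged across arrays of one protein sequence and across linkers.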
# GalNAc(a1-3)Gal = conditions: glycan notation: IUPAC condensed, linker removed
# Method in brief: as §1
# [1] = test system: GlcNAc(a1-3)Gal(b1-4)GlcNAc; conditions: glycan notation: IUPAC condensed, linker removed
# Method in brief: as §1
# GalNAc(b1-6)GalNAc = conditions: glycan notation: IUPAC condensed, linker removed; mutation: R125K
# Method in brief: as §1
# [2] = test system: GlcNAc(a1-4)Gal(b1-4)GlcNAc(b1-3)Gal(b1-4)Glc; conditions: glycan notation: IUPAC condensed, linker removed
# Method in brief: as §1
# GalNAc(a1-3)GalNAc = conditions: glycan notation: IUPAC condensed, linker removed
# Method in brief: as §1
# GalNAc(b1-3)GalNAc = conditions: glycan notation: IUPAC condensed, linker removed
# Method in brief: as §1
# [3] = test system: GalNAc(b1-3)Gal(a1-4)Gal(b1-4)GlcNAc; conditions: glycan notation: IUPAC condensed, linker removed
# Method in brief: as §1
# [4] = test system: GlcNAc(a1-4)Gal(b1-4)GlcNAc(b1-3)Gal(b1-4)GlcNAc; conditions: glycan notation: IUPAC condensed, linker removed
# Method in brief: as §1
# [5] = test system: GalNAc(b1-4)GlcNAc(b1-2)Man(a1-3)[GalNAc(b1-4)GlcNAc(b1-2)Man(a1-6)]Man(b1-4)GlcNAc(b1-4)GlcNAc; conditions: glycan notation: IUPAC condensed, linker removed
# Method in brief: as §1
# [6] = test system: GlcNAc(a1-4)Gal(b1-4)GlcNAc(b1-3)Gal(b1-4)[Fuc(a1-3)]GlcNAc(b1-3)Gal(b1-4)[Fuc(a1-3)]GlcNAc; conditions: glycan notation: IUPAC condensed, linker removed
# Method in brief: as §1
# [7] = test system: Glc(a1-4)Glc(a1-4)Glc(a1-4)Glc; conditions: glycan notation: IUPAC condensed, linker removed
# Method in brief: as §1
# [8] = test system: Glc(a1-6)Glc(a1-6)Glc(a1-6)Glc; conditions: glycan notation: IUPAC condensed, linker removed
# Method in brief: as §1
# Glc(a1-6)Glc(a1-6)Glc = conditions: glycan notation: IUPAC condensed, linker removed
# Method in brief: as §1
# [9] = test system: GlcNAc(a1-4)Gal(b1-4)GlcNAc(b1-3)Gal(b1-4)GlcNAc(b1-3)Gal(b1-4)GlcNAc; conditions: glycan notation: IUPAC condensed, linker removed
# Method in brief: as §1
# Glc(a1-4)Glc = conditions: glycan notation: IUPAC condensed, linker removed
# Method in brief: as §1
# Glc(b1-6)Glc = conditions: glycan notation: IUPAC condensed, linker removed
# Method in brief: as §1
# Glc(b1-4)Glc = conditions: glycan notation: IUPAC condensed, linker removed
# Method in brief: as §1
# GlcA(b1-3)Gal = conditions: glycan notation: IUPAC condensed, linker removed
# Method in brief: as §1
# GlcA(b1-3)GlcNAc = conditions: glycan notation: IUPAC condensed, linker removed
# Method in brief: as §1
# Sequence of PILRb (Mus musculus), Q2YSF2 (Q2YSF2 entry or part of it): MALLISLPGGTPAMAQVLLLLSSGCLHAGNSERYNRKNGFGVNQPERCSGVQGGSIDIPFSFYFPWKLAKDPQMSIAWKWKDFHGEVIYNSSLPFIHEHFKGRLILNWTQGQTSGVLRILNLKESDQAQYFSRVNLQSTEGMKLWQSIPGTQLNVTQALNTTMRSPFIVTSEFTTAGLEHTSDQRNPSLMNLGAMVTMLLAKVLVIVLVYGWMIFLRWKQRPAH
# Sequence of Neurocan (Homo sapiens), O14594 (O14594 other isoform, or with tags, fused parts or gaps): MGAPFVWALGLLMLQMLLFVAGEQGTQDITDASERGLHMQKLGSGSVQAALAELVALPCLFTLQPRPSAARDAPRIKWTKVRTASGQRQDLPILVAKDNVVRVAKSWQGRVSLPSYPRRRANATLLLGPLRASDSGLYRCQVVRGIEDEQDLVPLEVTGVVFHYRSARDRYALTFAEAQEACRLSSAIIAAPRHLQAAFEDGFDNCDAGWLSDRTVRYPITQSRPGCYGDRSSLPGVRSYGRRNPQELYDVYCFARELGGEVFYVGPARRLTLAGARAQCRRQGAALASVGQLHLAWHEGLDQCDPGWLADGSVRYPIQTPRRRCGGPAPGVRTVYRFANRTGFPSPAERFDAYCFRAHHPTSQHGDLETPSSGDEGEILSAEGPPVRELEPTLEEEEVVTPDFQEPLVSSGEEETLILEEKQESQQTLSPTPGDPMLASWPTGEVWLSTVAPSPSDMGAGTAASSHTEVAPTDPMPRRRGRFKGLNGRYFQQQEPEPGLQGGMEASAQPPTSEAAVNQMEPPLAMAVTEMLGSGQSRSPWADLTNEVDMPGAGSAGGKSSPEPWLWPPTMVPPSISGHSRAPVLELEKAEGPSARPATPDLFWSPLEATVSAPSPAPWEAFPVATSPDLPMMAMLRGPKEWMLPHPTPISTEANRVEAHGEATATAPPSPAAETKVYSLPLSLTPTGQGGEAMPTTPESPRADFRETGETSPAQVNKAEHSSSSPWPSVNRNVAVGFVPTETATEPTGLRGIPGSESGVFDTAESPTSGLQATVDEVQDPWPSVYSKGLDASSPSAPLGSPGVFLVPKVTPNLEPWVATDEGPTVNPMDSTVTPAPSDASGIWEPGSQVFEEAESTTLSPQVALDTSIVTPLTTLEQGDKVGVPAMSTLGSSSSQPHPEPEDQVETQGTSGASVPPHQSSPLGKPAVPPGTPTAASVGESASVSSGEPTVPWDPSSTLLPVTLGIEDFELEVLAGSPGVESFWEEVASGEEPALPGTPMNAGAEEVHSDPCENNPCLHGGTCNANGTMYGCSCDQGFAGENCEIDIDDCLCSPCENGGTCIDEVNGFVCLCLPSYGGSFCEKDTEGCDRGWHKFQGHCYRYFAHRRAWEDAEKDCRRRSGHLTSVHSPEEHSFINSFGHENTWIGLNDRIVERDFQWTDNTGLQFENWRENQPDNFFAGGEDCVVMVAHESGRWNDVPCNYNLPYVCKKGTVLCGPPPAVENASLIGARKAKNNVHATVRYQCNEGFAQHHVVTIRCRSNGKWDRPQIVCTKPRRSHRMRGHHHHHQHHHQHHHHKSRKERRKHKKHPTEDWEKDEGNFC
# Sequence of wLAT-1A (Homo sapiens), Q01650 (Q01650 whole entry): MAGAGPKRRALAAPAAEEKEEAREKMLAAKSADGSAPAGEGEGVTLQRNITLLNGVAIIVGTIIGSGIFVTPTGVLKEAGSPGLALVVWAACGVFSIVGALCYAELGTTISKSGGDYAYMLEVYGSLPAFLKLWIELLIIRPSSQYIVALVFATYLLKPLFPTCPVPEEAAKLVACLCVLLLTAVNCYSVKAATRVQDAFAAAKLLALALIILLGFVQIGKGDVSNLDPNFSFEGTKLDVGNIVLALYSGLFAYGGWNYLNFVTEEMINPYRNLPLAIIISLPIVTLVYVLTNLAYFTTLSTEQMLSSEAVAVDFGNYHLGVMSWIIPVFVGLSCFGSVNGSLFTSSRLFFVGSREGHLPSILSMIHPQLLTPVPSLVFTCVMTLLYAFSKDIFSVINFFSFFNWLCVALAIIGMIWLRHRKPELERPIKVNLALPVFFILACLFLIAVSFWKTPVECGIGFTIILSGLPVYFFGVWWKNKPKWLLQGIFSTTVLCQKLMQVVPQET
# Sequence of CHI3L1 (Homo sapiens), P36222 (P36222 whole entry): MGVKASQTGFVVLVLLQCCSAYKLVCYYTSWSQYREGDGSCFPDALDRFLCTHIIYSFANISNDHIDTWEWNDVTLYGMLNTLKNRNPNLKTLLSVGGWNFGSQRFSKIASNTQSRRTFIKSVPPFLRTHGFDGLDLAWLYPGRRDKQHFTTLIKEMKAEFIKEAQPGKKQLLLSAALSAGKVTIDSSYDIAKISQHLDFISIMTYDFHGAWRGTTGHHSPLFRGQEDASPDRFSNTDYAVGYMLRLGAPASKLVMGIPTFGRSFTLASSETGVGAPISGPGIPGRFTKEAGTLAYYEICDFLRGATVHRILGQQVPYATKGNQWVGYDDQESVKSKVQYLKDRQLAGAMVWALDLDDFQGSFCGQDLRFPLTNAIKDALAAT
# Sequence of 6RG (Lolium perenne), B9U140 (B9U140 entry or part of it): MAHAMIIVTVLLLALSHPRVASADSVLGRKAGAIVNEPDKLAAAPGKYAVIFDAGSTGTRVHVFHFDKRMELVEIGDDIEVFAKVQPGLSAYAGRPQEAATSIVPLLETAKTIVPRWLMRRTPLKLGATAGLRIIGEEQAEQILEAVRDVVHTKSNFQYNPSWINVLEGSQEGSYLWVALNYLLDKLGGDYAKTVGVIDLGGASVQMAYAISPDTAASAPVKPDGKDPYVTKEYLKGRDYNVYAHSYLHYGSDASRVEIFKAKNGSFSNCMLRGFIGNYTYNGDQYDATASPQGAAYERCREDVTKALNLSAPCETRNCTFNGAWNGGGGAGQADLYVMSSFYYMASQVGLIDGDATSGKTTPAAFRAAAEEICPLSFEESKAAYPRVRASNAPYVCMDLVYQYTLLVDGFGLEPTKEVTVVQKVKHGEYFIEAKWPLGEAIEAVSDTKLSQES
# Sequence of PILRa (Mus musculus), Q2YSF3 (Q2YSF3 entry or part of it): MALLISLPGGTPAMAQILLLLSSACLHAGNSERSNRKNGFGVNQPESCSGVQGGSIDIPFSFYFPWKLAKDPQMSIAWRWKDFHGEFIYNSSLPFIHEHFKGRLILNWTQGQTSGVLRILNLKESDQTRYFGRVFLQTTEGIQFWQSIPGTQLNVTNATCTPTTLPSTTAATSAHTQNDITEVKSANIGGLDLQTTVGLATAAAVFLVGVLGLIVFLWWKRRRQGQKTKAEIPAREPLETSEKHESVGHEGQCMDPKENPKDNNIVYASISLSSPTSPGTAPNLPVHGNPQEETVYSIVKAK
# Sequence of C3b (Homo sapiens), P01024 (P01024 23-667): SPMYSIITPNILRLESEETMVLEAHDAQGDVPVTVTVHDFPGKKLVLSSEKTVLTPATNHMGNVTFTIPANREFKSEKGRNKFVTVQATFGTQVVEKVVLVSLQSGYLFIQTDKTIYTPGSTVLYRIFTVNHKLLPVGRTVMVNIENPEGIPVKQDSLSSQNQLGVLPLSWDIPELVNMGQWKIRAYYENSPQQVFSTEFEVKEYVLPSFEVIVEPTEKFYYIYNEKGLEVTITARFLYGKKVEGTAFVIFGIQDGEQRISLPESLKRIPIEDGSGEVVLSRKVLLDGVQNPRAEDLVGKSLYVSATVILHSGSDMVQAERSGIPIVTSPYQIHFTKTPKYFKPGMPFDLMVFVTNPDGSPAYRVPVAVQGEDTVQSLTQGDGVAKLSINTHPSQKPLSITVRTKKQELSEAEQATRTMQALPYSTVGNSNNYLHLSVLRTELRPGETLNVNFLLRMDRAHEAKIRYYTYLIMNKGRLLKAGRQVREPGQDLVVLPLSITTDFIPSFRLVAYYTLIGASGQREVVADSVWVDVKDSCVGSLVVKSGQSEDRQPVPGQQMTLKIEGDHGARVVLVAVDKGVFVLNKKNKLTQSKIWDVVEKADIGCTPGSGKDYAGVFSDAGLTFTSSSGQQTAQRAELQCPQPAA
# Sequence of Aggrecan (Rattus norvegicus), NP_071526 (chain, as listed by the source): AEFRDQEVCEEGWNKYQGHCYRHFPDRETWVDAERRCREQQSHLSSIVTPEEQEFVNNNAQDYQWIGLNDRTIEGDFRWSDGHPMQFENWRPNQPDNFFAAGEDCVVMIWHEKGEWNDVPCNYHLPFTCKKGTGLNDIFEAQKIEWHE
# Sequence of Regenerating Gene IV (Homo sapiens), Q9BYZ8 (Q9BYZ8 whole entry, looked up): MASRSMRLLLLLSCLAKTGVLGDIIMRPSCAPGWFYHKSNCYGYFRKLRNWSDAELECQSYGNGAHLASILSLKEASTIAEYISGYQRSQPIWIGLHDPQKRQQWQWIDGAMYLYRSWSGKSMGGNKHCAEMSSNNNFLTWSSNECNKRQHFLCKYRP
# Sequence of Avaren (Actinomycete K97) (chain, as listed by the source): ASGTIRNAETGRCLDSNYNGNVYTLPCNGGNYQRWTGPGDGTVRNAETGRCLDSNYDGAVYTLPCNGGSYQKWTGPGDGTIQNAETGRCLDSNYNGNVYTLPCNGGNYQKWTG
# Sequence of CHT (Homo sapiens) (chain, as listed by the source): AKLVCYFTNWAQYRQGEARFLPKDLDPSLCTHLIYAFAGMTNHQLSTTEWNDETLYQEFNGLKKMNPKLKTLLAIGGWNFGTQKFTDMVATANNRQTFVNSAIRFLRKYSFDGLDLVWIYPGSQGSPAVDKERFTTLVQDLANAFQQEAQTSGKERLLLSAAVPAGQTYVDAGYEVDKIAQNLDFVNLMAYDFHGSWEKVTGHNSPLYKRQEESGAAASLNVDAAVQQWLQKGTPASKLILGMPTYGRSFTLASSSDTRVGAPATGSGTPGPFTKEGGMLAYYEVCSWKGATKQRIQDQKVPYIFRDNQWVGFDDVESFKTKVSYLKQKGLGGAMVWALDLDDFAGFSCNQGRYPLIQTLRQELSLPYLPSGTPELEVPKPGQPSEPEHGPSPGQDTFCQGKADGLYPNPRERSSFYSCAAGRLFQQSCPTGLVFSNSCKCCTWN
substance,measurement,setting,value
"HARE (Homo sapiens), Q8WWQ8",glycan array binding signal (z-score),Gal6S(b1-4)Glc,0.81
"6RG (Lolium perenne), B9U140",glycan array binding signal (z-score),Gal6S(b1-4)Glc,0.084
same,glycan array binding signal (z-score),GalNAc(a1-3)Gal,-0.395
same,glycan array binding signal (z-score),[1],-0.228
"Siglec-8 (Homo sapiens), Q9NYZ4",glycan array binding signal (z-score),Gal6S(b1-4)Glc; mutation: R125K,0.06
same,glycan array binding signal (z-score),GalNAc(b1-6)GalNAc,-0.055
same,glycan array binding signal (z-score),[2],-0.267
"wLAT-1A (Homo sapiens), Q01650",glycan array binding signal (z-score),GalNAc(a1-3)GalNAc,6.65
same,glycan array binding signal (z-score),GalNAc(a1-3)Gal,3.46
same,glycan array binding signal (z-score),GalNAc(b1-3)GalNAc,1.87
MpAFP RI GFP (Marinomonas primoryensis),glycan array binding signal (z-score),GalNAc(a1-3)GalNAc,-0.566
"PILRb (Mus musculus), Q2YSF2",glycan array binding signal (z-score),[3],-0.074
same,glycan array binding signal (z-score),GalNAc(b1-3)GalNAc,0.288
same,glycan array binding signal (z-score),[4],0.156
"Aggrecan (Rattus norvegicus), NP_071526",glycan array binding signal (z-score),[5],0.017
same,glycan array binding signal (z-score),[6],0.828
"CHI3L1 (Homo sapiens), P36222",glycan array binding signal (z-score),[7],0.48
same,glycan array binding signal (z-score),[8],1.01
same,glycan array binding signal (z-score),Glc(a1-6)Glc(a1-6)Glc,-0.073
same,glycan array binding signal (z-score),[9],-0.129
"C3b (Homo sapiens), P01024",glycan array binding signal (z-score),Glc(a1-4)Glc,-0.67
same,glycan array binding signal (z-score),Glc(b1-6)Glc,3.33
Avaren (Actinomycete K97),glycan array binding signal (z-score),[8],-0.14
"PILRa (Mus musculus), Q2YSF3",glycan array binding signal (z-score),Glc(a1-6)Glc(a1-6)Glc,-0.233
same,glycan array binding signal (z-score),Glc(b1-6)Glc,-0.169
"Regenerating Gene IV (Homo sapiens), Q9BYZ8",glycan array binding signal (z-score),Glc(b1-4)Glc,5.46
"Neurocan (Homo sapiens), O14594",glycan array binding signal (z-score),GlcA(b1-3)Gal,0.453
same,glycan array binding signal (z-score),GlcA(b1-3)GlcNAc,10.5
same,glycan array binding signal (z-score),[2],-0.326
same,glycan array binding signal (z-score),[6],4.73
CHT (Homo sapiens),glycan array binding signal (z-score),"[1]; mutation: D138V, E140I",-0.189
